Compounds without any hit were thinned out: in the full panel of roughly 83,000, 20% have a hit.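 Cell lines were cultured in 96-well plates, exposed to a single compound concentration, and assessed for percent growth 48 hours later.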 Values without a mark were called inactive. The source made the active and inactive calls. Rule for the calls: active = growth percent below 10; inactive = the rest.
What was measured:
Assay in all cases: NCI-60 one-dose screen, 48 h (100 = growth as untreated, 0 = no growth, -100 = all killed)
SR leukemia = settings: 10 µM unless noted
RPMI-8226 leukemia = settings: 10 µM unless noted
OVCAR-8 ovarian = settings: 10 µM unless noted
OVCAR-5 ovarian = settings: 10 µM unless noted
OVCAR-4 ovarian = settings: 10 µM unless noted
SK-OV-3 ovarian = settings: 10 µM unless noted
IGROV1 ovarian = settings: 10 µM unless noted
OVCAR-3 ovarian = settings: 10 µM unless noted
HS 578T breast = settings: 10 µM
NCI/ADR-RES ovarian = settings: 10 µM unless noted
T-47D breast = settings: 10 µM unless noted
BT-549 breast = settings: 10 µM unless noted
MDA-MB-435 melanoma = settings: 10 µM unless noted
SW-620 colon = settings: 10 µM unless noted
MCF7 breast = settings: 10 µM unless noted
HCT-116 colon = settings: 10 µM unless noted
HCC-2998 colon = settings: 10 µM unless noted
KM12 colon = settings: 10 µM unless noted

SMILES	growth (SR leukemia)	growth (RPMI-8226 leukemia)	growth (OVCAR-8 ovarian)	growth (OVCAR-5 ovarian)	growth (OVCAR-4 ovarian)	growth (SK-OV-3 ovarian)	growth (IGROV1 ovarian)	growth (OVCAR-3 ovarian)	growth (HS 578T breast)	growth (NCI/ADR-RES ovarian)	growth (T-47D breast)	growth (BT-549 breast)	growth (MDA-MB-435 melanoma)	growth (SW-620 colon)	growth (MCF7 breast)	growth (HCT-116 colon)	growth (HCC-2998 colon)	growth (KM12 colon)
COc1cc(OC)cc(-c2n/c(=C\c3c(O)[nH]c4ccc(Cl)cc34)cc3c2=Nc2ccccc2-3)c1	23.5%	71.2%	54.5%	114%	16.1%	114%	-21.3% (active)	69.7%	90.4%	81.6%	84.9%	97.2%	99.3%	-1.36% (active)	24.3%	2.45% (active)	103%	22.8%
O=C(Nc1ccc(Br)cc1)Nc1ccccc1Cl	84.9%	50%	79.8%	90.1%	75.1%	84.6%	63.9%	88.1%	99.7%	80%	74.9%	103%	102%	96.4%	71%	–	91%	90.4%
O=C1OCC2=C1C(c1ccc(Cl)c(Cl)c1)c1cc3c(cc1N2CCO)CCC3 (configuration not stated)	33.7%	22%	23.5%	35.3%	50%	38.6%	30.1%	-42% (active)	5.2% (active)	4.51% (active)	63.3%	44.8%	-38.6% (active)	24.5%	20.4%	18.3%	–	9.04% (active)
COc1c(-c2cc(-c3ccc(C)o3)[nH]c(=O)n2)c(O)cc2occc12	27.1%	74.8%	73%	99%	72.4%	81.8%	58.4%	32.9%	54.5%	29.7%	45.5%	54%	-38.6% (active)	22.3%	28.1%	42.8%	92.1%	36.1%
O=Cc1ccc2nc(C(Cl)(Cl)Cl)ccc2c1	93.2%	93.7%	107%	108%	110%	90.5%	93.1%	103%	102%	105%	97.6%	95.9%	99.6%	98.3%	82.5%	–	109%	100%
O=C1/C(=C\c2cccn2Cc2ccc(F)cc2)c2ccccc2N1c1c(Cl)cccc1Cl	76%	74.6%	81.5%	81.9%	34.1%	96.2%	55.8%	80.7%	92.9%	76.1%	19%	95.6%	107%	92%	12.6%	70.8%	81.5%	54.4%
COC(=O)c1cc2oc(/C=N/NC(=O)c3cc4oc(-c5cccc(C(F)(F)F)c5)cc4[nH]3)cc2n1Cc1ccccc1	33%	85.6%	75.2%	107%	104%	110%	89.6%	111%	87.5%	97.9%	94.4%	–	99.6%	106%	88.8%	67.6%	90.5%	88.3%
CCCOC(=O)C1c2cc3c(cc2CC(C)C1C(=O)OCCC)OCO3 (configuration not stated)	90.7%	99.8%	102%	84.7%	88.7%	101%	75.8%	110%	103%	81.4%	86.2%	–	104%	101%	100%	60.1%	98.6%	108%
Oc1ccc(-c2cnc(-c3ccccc3)[nH]2)c(O)c1	40.2%	38.7%	119%	116%	106%	113%	94.3%	107%	97.7%	113%	107%	–	110%	109%	83.3%	78.6%	117%	102%
Nc1nonc1-c1nc2ccccc2n1Cc1ccc(F)cc1	22.3%	64.4%	76.7%	80.4%	66.9%	54.4%	48.7%	48.5%	53.6%	36.8%	61.3%	58%	-39.6% (active)	24.7%	28.4%	30.4%	58.8%	30.5%
CCCc1n(Cc2ccc3ccccc3n2)cc[n+]1Cc1ccc2ccccc2n1	13%	-10.8% (active)	35.6%	47.7%	8.56% (active)	61.6%	30.6%	9.64% (active)	58.8%	98.4%	7.17% (active)	13.9%	7.6% (active)	36.7%	15.3%	22.9%	26.2%	15.7%
CCc1ccc2c(c1)N(CCO)C1=C(C(=O)OC1)C2c1cccc(Cl)c1 (configuration not stated)	20.2%	20.3%	27%	30.3%	63.8%	27.2%	31.2%	-35.9% (active)	7.46% (active)	8.16% (active)	52.1%	42.1%	-57.3% (active)	26%	24.5%	15.3%	–	13.4%
C#CC[C@@H]1C[C@]2(C)[C@H]3CC=C4[C@H]5[C@@H](C)[C@H](C)CC[C@]5(C(=O)NCCCCCCCCN)CC[C@@]4(C)[C@]3(C)CC[C@H]2C(C)(C)[C@H]1OC(C)=O	3.43% (active)	-45.8% (active)	-33.6% (active)	108%	-0.477% (active)	116%	50.9%	-91.5% (active)	101%	65.9%	–	93.7%	-62.4% (active)	-61.9% (active)	-80.4% (active)	-99.4% (active)	58.4%	0.426% (active)
CCCCCCCCCCCCCCCCOc1ccc(S(=O)(=O)N(C)C)cc1[N+](=O)[O-]	81.6%	107%	102%	101%	101%	79.2%	98.5%	117%	80.4%	115%	–	97.4%	107%	113%	95.8%	98.2%	122%	112%
Cc1cc(-c2nnc(/C=C/c3ccc4c(c3)OCO4)o2)n[nH]1	18.7%	66.5%	91.5%	92.2%	96.8%	80.6%	40.7%	63.4%	80%	31.3%	60.9%	35.1%	-25.4% (active)	25.5%	31.7%	–	75.8%	36.1%
O=C(/C=C/c1cccc([N+](=O)[O-])c1)c1ccc(Nc2nc(N3CCCCC3)nc(N3CCCCC3)n2)cc1	90.6%	7.95% (active)	95.2%	110%	97.6%	97.4%	88.1%	91.5%	103%	103%	78.6%	91.8%	-11.7% (active)	94.2%	19.4%	–	81.8%	85.5%
Clc1ccc(Nc2ncnc3c2sc2ncccc23)c(Cl)c1	9.78% (active)	30%	4.31% (active)	59.5%	84.9%	25.5%	70.4%	55.5%	95.8%	15%	36.7%	44.6%	36.3%	47.9%	18.4%	27.6%	59.6%	50.8%
Cc1cc(C)cc(NC(=O)Cn2nncc2CN2C(=O)CSC2=O)c1	118%	110%	101%	110%	106%	92.5%	110%	110%	89.5%	–	99.9%	101%	103%	99.7%	93.4%	107%	108%	110%
